Test results: ChEMBL document CHEMBL1961873, “Compounds: GSK PKIS; Assays: Nanosyn kinase panel” (2012)

Legend:
[1] = biological target: T1, Serine/threonine-protein kinase Nek9 (Homo sapiens) (UniProt Q8TD19); settings: at 1 µM;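 also: each value is a mean percent inhibition of NEK9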
T1 sequence (whole entry): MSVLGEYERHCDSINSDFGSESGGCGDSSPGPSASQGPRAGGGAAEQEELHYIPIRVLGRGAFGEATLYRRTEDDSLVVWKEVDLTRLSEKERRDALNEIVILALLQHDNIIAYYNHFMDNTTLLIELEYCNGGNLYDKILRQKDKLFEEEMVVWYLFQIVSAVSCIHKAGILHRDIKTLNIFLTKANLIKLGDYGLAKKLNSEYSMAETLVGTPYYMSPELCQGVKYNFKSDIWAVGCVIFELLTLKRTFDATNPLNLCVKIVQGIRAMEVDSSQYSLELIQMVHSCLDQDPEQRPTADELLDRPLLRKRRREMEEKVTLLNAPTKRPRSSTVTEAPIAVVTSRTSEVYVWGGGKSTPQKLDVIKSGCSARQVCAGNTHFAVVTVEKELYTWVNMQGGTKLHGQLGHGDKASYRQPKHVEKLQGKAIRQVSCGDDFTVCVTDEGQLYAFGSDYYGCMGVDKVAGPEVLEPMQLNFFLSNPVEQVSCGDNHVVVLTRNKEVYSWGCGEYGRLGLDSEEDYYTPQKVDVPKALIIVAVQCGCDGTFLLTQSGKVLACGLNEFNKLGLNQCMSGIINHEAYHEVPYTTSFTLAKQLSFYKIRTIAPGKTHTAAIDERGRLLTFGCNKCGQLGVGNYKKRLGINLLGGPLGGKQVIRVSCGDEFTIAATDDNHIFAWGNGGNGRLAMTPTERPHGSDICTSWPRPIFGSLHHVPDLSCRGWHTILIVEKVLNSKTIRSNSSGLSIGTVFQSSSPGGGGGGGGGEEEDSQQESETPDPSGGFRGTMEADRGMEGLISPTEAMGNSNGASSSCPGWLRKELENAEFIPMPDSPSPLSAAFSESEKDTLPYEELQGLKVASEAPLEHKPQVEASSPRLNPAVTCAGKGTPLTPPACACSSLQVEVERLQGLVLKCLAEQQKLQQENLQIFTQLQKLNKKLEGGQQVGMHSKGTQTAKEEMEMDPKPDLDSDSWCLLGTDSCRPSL

[2] = biological target: Serine/threonine-protein kinase PLK1 (Homo sapiens) (UniProt P53350); settings: at 0.1 µM
Chain of Serine/threonine-protein kinase PLK1 (Homo sapiens) (P53350 whole entry): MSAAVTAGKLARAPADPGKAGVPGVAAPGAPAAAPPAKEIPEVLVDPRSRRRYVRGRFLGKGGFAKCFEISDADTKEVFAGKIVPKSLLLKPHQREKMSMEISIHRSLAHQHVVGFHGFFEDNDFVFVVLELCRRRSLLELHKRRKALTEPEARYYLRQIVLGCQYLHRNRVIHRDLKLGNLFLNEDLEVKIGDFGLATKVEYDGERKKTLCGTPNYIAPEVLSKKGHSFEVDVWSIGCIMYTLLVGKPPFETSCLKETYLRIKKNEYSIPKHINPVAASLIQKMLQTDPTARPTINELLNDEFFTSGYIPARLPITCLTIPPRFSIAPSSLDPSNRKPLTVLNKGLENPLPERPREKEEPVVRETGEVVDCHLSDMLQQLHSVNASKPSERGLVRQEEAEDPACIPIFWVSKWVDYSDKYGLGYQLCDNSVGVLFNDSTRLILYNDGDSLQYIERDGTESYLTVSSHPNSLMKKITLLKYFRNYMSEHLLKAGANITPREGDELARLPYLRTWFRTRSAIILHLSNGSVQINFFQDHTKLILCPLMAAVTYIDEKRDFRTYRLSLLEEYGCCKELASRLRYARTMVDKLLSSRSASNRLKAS

[3] = biological target: Serine/threonine-protein kinase PLK1 (Homo sapiens) (UniProt P53350); settings: at 1 µM
[4] = biological target: T2, Dual specificity protein kinase TTK (Homo sapiens) (UniProt P33981); settings: at 0.1 µM
T2 sequence (whole entry): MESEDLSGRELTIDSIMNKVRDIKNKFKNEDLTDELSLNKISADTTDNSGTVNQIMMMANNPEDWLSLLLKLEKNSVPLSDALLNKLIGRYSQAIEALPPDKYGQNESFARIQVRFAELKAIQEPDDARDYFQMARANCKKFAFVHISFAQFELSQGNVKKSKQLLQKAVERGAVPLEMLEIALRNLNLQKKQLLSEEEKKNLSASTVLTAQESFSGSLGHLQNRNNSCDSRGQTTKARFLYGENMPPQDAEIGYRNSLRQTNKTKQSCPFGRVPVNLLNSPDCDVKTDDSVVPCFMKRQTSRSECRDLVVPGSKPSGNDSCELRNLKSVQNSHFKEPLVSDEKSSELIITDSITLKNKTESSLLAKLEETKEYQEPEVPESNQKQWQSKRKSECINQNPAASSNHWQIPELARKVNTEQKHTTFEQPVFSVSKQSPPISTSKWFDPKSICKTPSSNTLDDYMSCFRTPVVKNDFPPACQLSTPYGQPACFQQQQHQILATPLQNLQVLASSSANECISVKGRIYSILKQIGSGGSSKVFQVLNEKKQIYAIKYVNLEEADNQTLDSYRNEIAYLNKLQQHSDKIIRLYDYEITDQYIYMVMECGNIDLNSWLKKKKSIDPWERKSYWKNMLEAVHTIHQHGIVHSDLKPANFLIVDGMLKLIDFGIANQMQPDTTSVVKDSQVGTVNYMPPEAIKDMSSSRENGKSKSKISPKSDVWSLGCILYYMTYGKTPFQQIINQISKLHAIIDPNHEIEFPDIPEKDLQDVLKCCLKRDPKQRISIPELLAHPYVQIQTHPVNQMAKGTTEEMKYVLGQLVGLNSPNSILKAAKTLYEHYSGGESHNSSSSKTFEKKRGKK

[5] = system: T3, Receptor-type tyrosine-protein kinase FLT3 (Homo sapiens), P36888 [D835Y]; settings: at 1 µM
T3 sequence (whole entry): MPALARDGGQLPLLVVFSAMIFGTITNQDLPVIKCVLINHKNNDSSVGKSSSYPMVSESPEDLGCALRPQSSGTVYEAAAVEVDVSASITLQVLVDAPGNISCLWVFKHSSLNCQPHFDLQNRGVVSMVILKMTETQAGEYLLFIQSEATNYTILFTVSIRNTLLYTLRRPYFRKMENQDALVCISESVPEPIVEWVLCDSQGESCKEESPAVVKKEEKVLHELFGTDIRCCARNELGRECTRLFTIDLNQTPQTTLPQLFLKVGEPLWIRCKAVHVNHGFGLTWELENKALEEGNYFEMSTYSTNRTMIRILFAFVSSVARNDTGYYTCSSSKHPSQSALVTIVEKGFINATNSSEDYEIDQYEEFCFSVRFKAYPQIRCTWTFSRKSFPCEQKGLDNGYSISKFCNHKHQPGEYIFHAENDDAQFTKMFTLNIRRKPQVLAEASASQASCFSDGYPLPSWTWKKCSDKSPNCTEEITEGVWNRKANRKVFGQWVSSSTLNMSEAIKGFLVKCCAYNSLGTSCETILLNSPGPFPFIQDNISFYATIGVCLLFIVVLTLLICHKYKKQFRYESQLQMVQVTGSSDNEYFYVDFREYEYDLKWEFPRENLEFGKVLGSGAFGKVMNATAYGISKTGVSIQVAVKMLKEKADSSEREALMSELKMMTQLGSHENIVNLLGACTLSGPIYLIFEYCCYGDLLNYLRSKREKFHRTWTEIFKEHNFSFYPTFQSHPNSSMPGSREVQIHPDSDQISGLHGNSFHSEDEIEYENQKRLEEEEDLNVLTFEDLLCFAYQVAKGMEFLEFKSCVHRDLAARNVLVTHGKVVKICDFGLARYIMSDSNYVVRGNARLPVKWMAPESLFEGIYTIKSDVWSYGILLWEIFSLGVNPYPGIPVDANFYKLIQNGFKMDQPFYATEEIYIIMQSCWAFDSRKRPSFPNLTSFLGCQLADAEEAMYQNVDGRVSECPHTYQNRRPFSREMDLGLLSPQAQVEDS

[6] = biological target: Vascular endothelial growth factor receptor 3 (Homo sapiens) (UniProt P35916); settings: at 0.1 µM
Chain of Vascular endothelial growth factor receptor 3 (Homo sapiens) (P35916 whole entry): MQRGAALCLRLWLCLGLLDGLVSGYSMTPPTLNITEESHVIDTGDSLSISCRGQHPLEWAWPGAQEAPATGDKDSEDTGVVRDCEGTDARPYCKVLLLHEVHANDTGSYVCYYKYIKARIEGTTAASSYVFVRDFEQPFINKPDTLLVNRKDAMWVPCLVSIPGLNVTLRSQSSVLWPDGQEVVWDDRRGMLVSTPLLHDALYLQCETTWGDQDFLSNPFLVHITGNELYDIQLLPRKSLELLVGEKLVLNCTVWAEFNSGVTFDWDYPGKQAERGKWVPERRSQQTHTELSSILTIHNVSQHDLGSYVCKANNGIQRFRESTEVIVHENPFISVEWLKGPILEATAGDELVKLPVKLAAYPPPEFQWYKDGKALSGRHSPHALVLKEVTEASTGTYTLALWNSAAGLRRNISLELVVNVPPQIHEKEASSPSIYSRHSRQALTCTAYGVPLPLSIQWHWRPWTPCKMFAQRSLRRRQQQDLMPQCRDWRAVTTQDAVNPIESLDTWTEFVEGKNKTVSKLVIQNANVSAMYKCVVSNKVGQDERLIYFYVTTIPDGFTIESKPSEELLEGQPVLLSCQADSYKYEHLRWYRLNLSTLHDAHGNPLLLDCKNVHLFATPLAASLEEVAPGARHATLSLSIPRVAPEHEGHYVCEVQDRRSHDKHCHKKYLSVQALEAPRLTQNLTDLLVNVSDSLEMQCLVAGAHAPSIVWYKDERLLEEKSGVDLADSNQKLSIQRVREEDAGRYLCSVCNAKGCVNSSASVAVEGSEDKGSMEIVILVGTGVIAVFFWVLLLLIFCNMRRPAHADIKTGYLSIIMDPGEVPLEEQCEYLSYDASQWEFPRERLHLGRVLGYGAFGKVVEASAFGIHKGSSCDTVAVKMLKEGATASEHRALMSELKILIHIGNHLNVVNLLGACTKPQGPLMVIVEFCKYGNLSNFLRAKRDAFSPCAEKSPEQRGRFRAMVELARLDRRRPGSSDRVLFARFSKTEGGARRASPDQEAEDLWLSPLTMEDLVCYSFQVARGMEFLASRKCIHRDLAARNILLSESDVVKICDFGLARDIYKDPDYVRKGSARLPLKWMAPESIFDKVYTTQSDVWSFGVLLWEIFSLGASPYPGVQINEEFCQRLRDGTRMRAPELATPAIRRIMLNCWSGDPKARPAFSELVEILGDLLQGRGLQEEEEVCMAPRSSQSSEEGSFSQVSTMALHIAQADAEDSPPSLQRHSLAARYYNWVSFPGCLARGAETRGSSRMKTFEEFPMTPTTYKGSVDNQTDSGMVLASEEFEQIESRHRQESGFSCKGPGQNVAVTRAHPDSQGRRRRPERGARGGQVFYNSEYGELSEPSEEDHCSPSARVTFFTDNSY

[7] = biological target: Vascular endothelial growth factor receptor 3 (Homo sapiens) (UniProt P35916); settings: at 1 µM
[8] = biological target: Macrophage colony-stimulating factor 1 receptor (Homo sapiens) (UniProt P07333); settings: at 0.1 µM
Chain of Macrophage colony-stimulating factor 1 receptor (Homo sapiens) (P07333 whole entry): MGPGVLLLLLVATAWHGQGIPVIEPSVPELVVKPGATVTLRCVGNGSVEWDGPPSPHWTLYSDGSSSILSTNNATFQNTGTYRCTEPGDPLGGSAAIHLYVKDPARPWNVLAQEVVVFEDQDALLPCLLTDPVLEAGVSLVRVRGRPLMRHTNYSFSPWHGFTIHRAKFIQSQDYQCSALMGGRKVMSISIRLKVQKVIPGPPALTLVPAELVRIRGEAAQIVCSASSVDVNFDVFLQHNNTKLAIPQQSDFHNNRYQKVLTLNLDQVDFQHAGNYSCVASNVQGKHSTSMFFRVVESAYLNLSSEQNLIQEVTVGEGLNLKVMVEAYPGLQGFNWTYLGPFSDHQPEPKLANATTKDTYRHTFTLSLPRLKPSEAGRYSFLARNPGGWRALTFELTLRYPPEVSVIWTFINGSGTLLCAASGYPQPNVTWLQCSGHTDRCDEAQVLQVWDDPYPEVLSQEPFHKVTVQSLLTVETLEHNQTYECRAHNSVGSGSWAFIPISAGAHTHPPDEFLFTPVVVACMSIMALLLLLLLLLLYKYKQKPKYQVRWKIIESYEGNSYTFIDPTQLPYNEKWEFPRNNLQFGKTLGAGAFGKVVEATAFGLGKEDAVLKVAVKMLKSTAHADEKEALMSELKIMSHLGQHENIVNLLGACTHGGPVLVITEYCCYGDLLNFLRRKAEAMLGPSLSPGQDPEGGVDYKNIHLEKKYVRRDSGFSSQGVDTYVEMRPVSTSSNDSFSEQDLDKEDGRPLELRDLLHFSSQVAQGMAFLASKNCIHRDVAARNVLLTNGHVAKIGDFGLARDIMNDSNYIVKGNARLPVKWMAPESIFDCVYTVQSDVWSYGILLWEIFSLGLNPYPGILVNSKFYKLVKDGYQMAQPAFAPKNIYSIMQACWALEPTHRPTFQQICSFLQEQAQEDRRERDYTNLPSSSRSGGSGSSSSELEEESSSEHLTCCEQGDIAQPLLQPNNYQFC

[9] = biological target: Macrophage colony-stimulating factor 1 receptor (Homo sapiens) (UniProt P07333); settings: at 1 µM
[10] = biological target: Tyrosine-protein kinase Fyn (Homo sapiens) (UniProt P06241); settings: at 0.1 µM
Chain of Tyrosine-protein kinase Fyn (Homo sapiens) (P06241 2-537 limits assumed): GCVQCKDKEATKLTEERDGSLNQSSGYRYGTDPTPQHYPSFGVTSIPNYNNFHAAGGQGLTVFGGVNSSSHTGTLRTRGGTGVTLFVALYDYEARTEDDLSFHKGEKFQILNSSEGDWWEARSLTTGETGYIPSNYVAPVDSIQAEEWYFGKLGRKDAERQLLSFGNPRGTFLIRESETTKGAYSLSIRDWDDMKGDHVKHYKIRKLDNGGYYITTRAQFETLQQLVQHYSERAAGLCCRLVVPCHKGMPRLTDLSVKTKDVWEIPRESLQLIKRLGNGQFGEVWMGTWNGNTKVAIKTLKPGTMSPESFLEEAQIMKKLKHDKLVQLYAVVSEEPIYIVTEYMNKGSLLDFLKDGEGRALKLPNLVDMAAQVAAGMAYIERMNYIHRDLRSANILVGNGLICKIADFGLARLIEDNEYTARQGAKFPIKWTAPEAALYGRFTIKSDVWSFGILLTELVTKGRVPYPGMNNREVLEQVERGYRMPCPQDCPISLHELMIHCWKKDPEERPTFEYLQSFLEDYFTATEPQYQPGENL

Compound	inhibition [1] [%]	inhibition [2] [%]	inhibition [3] [%]	inhibition [4] [%]	inhibition [5] [%]	inhibition [6] [%]	inhibition [7] [%]	inhibition [8] [%]	inhibition [9] [%]	inhibition [10] [%]
Cc1nnc(-c2ccc(C)c(-c3ccc(C(=O)Nc4cccc(C#N)c4)cc3)c2)o1	6.96	2.65	1.18	3.88	1.89	-1.08	1.02	-0.4	0.77	3.8
c1cnn2ncc(-c3ccnc(Nc4ccc5c(c4)OCCO5)n3)c2c1	49.9	8.35	29.4	11.9	36.1	8.6	21.8	44.5	85.7	1.57
Nc1nc(-c2ccc3c(c2)C(=Cc2cc(Br)c(O)c(Br)c2)C(=O)N3)cs1	8.59	0.43	3.62	2.39	3.47	4.68	6.47	-1.81	2.56	-0.03
CS(=O)(=O)CCNCc1nc(-c2ccc3ncnc(Nc4ccc(F)c(Cl)c4)c3c2)cs1	-7.92	1.65	1.15	1.71	5.8	3.61	6.4	1.81	3.54	-1.21
CCn1c(-c2nonc2N)nc2c(N3CCCC3)nccc21	1.67	1.87	-0.08	9.05	-4.08	2.79	3.38	-0.51	0.02	-0.01
CCCN1CCC(Oc2cc(Nc3nc(Nc4cccc(F)c4C(N)=O)c4cc[nH]c4n3)c(OC)cc2Cl)CC1	-2.13	8.91	47.5	3.35	-3.06	12.3	14.6	-0.53	3.9	1.38
CN(C)c1cc2c(Nc3ccc4nc(Cc5ccccc5)[nH]c4c3)ncnc2cn1	10.6	6.15	6.34	13.2	-1.97	7.56	11.3	4.7	15.4	4.62
Cc1cccc(-c2n[nH]cc2-c2ccc3ncccc3n2)n1	4.16	0.53	3.07	2.51	-2.35	4.9	39.4	2.38	2.47	0.64
O=C1NC(=O)C(c2cccc(Cl)c2)=C1Nc1ccc(O)c(Cl)c1	8.97	2.84	3.21	2.22	3.58	1.15	13.3	5.89	46.8	2.3
NC(=O)c1cccc(Nc2nccc(Nc3cccc4[nH]ncc34)n2)c1	7.1	-1.69	3.37	-7.5	37.5	5.01	33.4	3.46	34.1	85.9
O=C1NC(=O)C(N2CCc3ccccc32)=C1c1ccc(Cl)cc1	6.39	3.88	2.74	7.71	14.7	1.62	0.97	4.95	4.62	4.56
COc1ccc(-c2coc3ncnc(N)c23)cc1	6.24	3.82	3.47	10.9	-3.79	0.69	-0.08	4.17	2.83	0.65
CCc1cccc(NC(=O)Nc2ccc(Oc3ccc4nc(NC(=O)OC)[nH]c4c3)cc2)c1	3.95	2.03	1.1	6.8	6.29	7.64	16.3	44.8	54.6	-2.29
Cn1cc(C=C2C(=O)Nc3cccnc32)c2ccccc21	4.67	2.71	1.58	9.66	77.5	4.88	30.3	6.48	30.9	4.64
CC1=C(C(=O)Nc2ccc3[nH]ncc3c2)C(c2ccc(F)cc2)NC(=O)N1 (stereo not given)	3.09	2.01	1.91	3.79	-1.48	18.2	15.4	1.12	0.9	1.72
CC1=C(C(=O)Nc2ccc3[nH]ncc3c2)C(c2ccc(Cl)c(Cl)c2)CC(=O)N1 (stereo not given)	3.13	2.57	1.43	2.15	0.84	-2.61	1	-0.52	1.97	1.91
Cc1nn(C)c2cc(N(C)c3ccnc(Nc4cccc(S(N)(=O)=O)c4)n3)ccc12	13.1	2.85	3.39	13	11.9	15.6	62.9	75.5	93.9	4.56

Compound	inhibition [1] [%]	inhibition [2] [%]	inhibition [3] [%]	inhibition [4] [%]	inhibition [5] [%]	inhibition [6] [%]	inhibition [7] [%]	inhibition [8] [%]	inhibition [9] [%]	inhibition [10] [%]
O=C(Nc1n[nH]c2nc(-c3ccco3)c(Br)cc12)C1CC1	3.52	4.46	4.35	4.94	5.36	1.95	9.43	0.44	1.78	3.33
CCn1c(-c2nonc2N)nc2c(C#CC(C)(C)O)nc(CN3CCCC3)cc21	3.04	-0.39	-1.2	1.71	0.63	0.61	5.17	-0.03	2.57	2.94
CCn1c(-c2nonc2N)nc2cncc(C(=O)N3CC[C@H](N)C3)c21	19.1	4.34	8.01	16	-5.46	5.85	7.41	1.27	3.01	3.5
Fc1cccc(COc2ccc(Nc3ncnc4sc(-c5cccs5)cc34)cc2Cl)c1	2.21	1.64	2.97	2.43	4.36	3.77	3.65	0.1	11.2	1.11
CC(C)=Cc1cccc2c1/C(=N/Nc1ccc(S(N)(=O)=O)cc1)C(=O)N2	1.52	-0.43	0.59	11.7	66.6	4.82	46.6	41.8	86.8	4.49
COc1cc2c(cc1Nc1nc(N3CCc4ccccc43)c3cc[nH]c3n1)N(C(=O)CN(C)C)CC2	0.78	5.82	25.4	7.66	2.32	12.9	13.7	1.41	2.14	-1.37
CCn1c(-c2nonc2N)nc2cncc(C(=O)N3CCNCC3)c21	5.61	5.97	14.3	12.2	-1.93	5.86	7.52	4.42	5.74	2.61
Cc1ccc(C(=O)NC2CCCCC2)cc1-c1ccc(C(=O)NCC2CC2)cc1	-4.93	3	2.23	2.82	-1.53	3.84	5.49	-0.58	5.17	-0.84
COc1ccc(-c2nn3ncccc3c2-c2ccnc(Nc3ccc(Cl)c(C(F)(F)F)c3)n2)cc1	6.74	0.21	3.01	5.35	-6.5	-0.61	3.27	-1.71	5.03	3.8
COc1cc2ncn(-c3cc(OCc4ccccc4Cl)c(C(N)=O)s3)c2cc1OC	55.5	93.8	96.3	2.78	9.43	11.9	54.8	1.91	23.7	2.79
CS(=O)(=O)CCNCc1ccc(-c2ccc3ncnc(Nc4ccc(OCc5cccc(F)c5)c(C(F)(F)F)c4)c3c2)o1	10.1	3.95	3.53	12.1	4.32	-0.03	-1.42	0.94	-0.75	1.1
Nc1ncnc2occ(-c3ccc(NC(=O)Nc4cc(C(F)(F)F)cc(C(F)(F)F)c4)cc3)c12	-1.98	2.75	1.86	1.59	33.2	9.31	56.5	51.2	95.3	0.55
CS(=O)(=O)CCN(CC#N)Cc1ccc(-c2ccc3ncnc(Nc4ccc(OCc5cccc(F)c5)c(Cl)c4)c3c2)o1	3.24	4.17	2.97	2.64	0.21	-3.53	-8.49	1.14	5.44	-3.25
CCn1c(-c2nonc2N)nc2c(C#CC(C)(C)O)nc(OC[C@@H](N)c3ccccc3)cc21	-5.29	7.34	0.17	-3.32	2.58	17.4	68.9	-0.21	-0.91	2.28
CCn1c(-c2nonc2N)nc2ccncc21	5.33	1.68	2.44	3.2	0.13	2.12	2.74	0.3	0	2.62
COc1cccc(-n2ncc3c(N/N=C/c4cccc(F)c4)ncnc32)c1	3.11	3.32	3.39	6.88	14.1	-8.81	-1.89	-0.57	3.43	4.02
